Active and inactive are the calls of the source.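 The calls were made as follows: active = inhibition above 20% together with a positive visual image hit; inconclusive = visual image hit but inhibition not above 20%; inactive = no visual image hit.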

The nature of this assay: inhibitors of TNFa-induced NFkB p65 translocation, primary screen, imaging, HUVEC, MLSMR starter and 10KST1 sets (AID 438).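 Also: compound added about 3h40 before a 20 min TNFalpha stimulation.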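 As to inhibition: signal is the nuclear over cytoplasmic p65 intensity ratio per well.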 The settings on record: HUVEC TNFa-induced p65 nuclear translocation; cell count: measured here: nuclei count (cytotoxicity indicator), at 2.08 µM; inhibition: at 2 µM, stronger effect = higher value, 0% TNFa-plus-vehicle, 100% no-TNFa wells.
As a reminder, the inhibition is the relative decrease from the control value, in per cent. On to `COc1ccc(C)cc1NS(=O)(=O)c1ccc(NS(=O)(=O)c2ccc(NC(C)=O)cc2)cc1`, for which the inhibition was -7.8% (inactive) and the cell count stood at 345.

Regarding `O=C(c1ccc(Cl)s1)N1CCN(c2nc3ccccc3s2)CC1`, the inhibition was -17.3% (inactive) and the cell count is 721.

Consider `CCCC(=O)Nc1cc(C)c(NC(=O)c2ccccn2)cn1`, for which the cell count worked out at 418 and the inhibition was 13.7% (inactive).

On to `c1ccc2c(c1)CC(N1CCCCC1)c1ccccc1N2` (stereo not drawn), for which the cell count stood at 631 and the inhibition is -6.3% (inactive).

For `C=CCN(CC=C)C(=O)c1ccncc1`, the cell count is 267 and the inhibition was -14% (inactive).

For the molecule `Fc1cccc(NCc2cn3ccccc3n2)c1`, the cell count turned out to be 664 and the inhibition was -8% (inactive).

With `COc1ccc(S(=O)(=O)NCCC(=O)NC2CCCCCCC2)cc1`, the inhibition was 2.8% (inactive) and the cell count worked out at 293.

Turning to `O=C(C1CCCN(S(=O)(=O)c2cccs2)C1)N1CCc2ccccc2C1` (stereo not drawn), the cell count is 668 and the inhibition is -3.6% (inactive).

Consider `CCCCc1noc2c1/C(=N\O)CC(c1ccccc1)C2` (stereo not drawn), for which the cell count was determined as 365 and the inhibition was 2% (inactive).

As to `CCOC(=O)C1CN(S(=O)(=O)c2ccc(C)cc2)CCN1S(=O)(=O)c1ccc(C)cc1` (stereo not drawn), the cell count stood at 339 and the inhibition is 3.3% (inactive).

Consider `CCS(=O)(=O)NCCc1cc2c(OC)ccc(OC)c2[nH]c1=O`, for which the cell count amounted to 349 and the inhibition is -15.2% (inactive).

Take `COC(=O)C1=C(C)NC(C)=C(C(=O)OC)C1C1CC=CCC1` (stereo not drawn): the cell count worked out at 377 and the inhibition is 1.7% (inactive).

For the molecule `CCOCC(=O)Nc1c(C(=O)Nc2ccc(OC)cc2OC)oc2ccccc12`, the inhibition is -4.1% (inactive) and the cell count is 543.

For `Cc1nn(Cc2ccc(C(=O)NC3CCCCC3)o2)c(C)c1Br`, the cell count is 463 and the inhibition is -0.6% (inactive).

For `O=C(C1CCN(S(=O)(=O)c2cccc3cccnc23)CC1)N1CCN(C2CCCCC2)CC1`, the inhibition was 10.7% (inactive) and the cell count is 412.

In the case of `COc1cccc(C2CC(c3ccc(F)cc3)Nc3nc(N)nn32)c1` (stereo not drawn), the inhibition was -6.5% (inactive) and the cell count was 605.

With `CCSc1nnc(NC(=O)c2csc(C)c2)s1`, the inhibition was 4.2% (inactive) and the cell count was 366.

In the case of `Cc1ccc2cc(CCNC(=O)C(C)C)c(=O)[nH]c2c1C`, the inhibition was 1.9% (inactive) and the cell count was found to be 640.

For the molecule `COc1cccc(-c2nc(CS(=O)(=O)CC(=O)N3CCN(c4ccccn4)CC3)c(C)o2)c1`, the cell count worked out at 752 and the inhibition was -4.4% (inactive).

As to `COC(=O)CSc1ncccc1-c1nc2ccccc2[nH]1`, the cell count worked out at 473 and the inhibition was -4.5% (inactive).

For the molecule `Cc1ccc2[nH]c(=O)c(-c3noc(-c4ccncc4)n3)cc2c1`, the cell count was found to be 474 and the inhibition is -9.1% (inactive).

Take `C/C(=N\O)C(=O)NCc1ccccn1`: the inhibition was 0.5% (inactive) and the cell count is 290.

`CCCC(=O)Nc1ccccc1-c1nnn(CC(=O)Nc2ccc(OCC)cc2)n1`: the inhibition was 3% (inactive) and the cell count amounted to 369.

Consider `CSc1nnc(-c2ccc(NC(=O)CCc3ccccc3)cc2)n1C`, for which the inhibition was -28.4% (inactive) and the cell count turned out to be 711.

Turning to `Cn1c(=O)c2c(nc(-n3ccnc3)n2C)n(C)c1=O`, the inhibition was -8.5% (inactive) and the cell count is 311.

Take `COC(=O)c1ccccc1NC(=O)CSc1nc2c(c(=O)n(C)c(=O)n2C)n1C`: the cell count came out at 470 and the inhibition was 1% (inactive).

On to `CN(C(=O)Cn1c(=O)n(CCCCC(=O)NC2CCCC2)c(=O)c2ccccc21)C1CCCCC1`, for which the inhibition was -1.2% (inactive) and the cell count was 347.

Turning to `CCOC(=O)c1ccc(NC(=O)Cn2cc3c(n2)CCC(C)C3)cc1` (stereo not drawn), the inhibition was -3.7% (inactive) and the cell count was found to be 711.

Turning to `O=C(Nc1cnn(C23CC4CC(CC(C4)C2)C3)c1)c1cnn2c(C(F)(F)F)cc(-c3ccco3)nc12`, the inhibition was -8.8% (inactive) and the cell count came to 501.

On to `N#C/C(=C(/O)COC(=O)CCC1CCCCC1)c1nc2ccccc2[nH]1`, for which the cell count turned out to be 317 and the inhibition was -3.4% (inactive).

Turning to `O=C(c1ccccc1-c1nc(-c2ccccc2)no1)N1CCCC1`, the inhibition is -8.6% (inactive) and the cell count is 600.

With `CC(=O)SCCC(=O)Nc1ccccc1`, the inhibition is -1.4% (inactive) and the cell count came out at 646.

Take `c1ccc(Cn2ncc3c2ncn2c(-c4ccncc4)nnc32)cc1`: the cell count was 430 and the inhibition was -10.4% (inactive).

Regarding `CCOC(=O)c1sc2nc(SCC(=O)NCc3ccco3)n(Cc3ccccc3)c(=O)c2c1C`, the cell count was 395 and the inhibition was -1.1% (inactive).

With `N#Cc1nc(-c2ccco2)oc1N1CCN(c2cccc(Cl)c2)CC1`, the inhibition was -7.5% (inactive) and the cell count was determined as 744.

Take `COc1ccc(C2(C(=O)N3CCCC3)CCOCC2)cc1OC`: the cell count was 352 and the inhibition was 5.5% (inactive).

For the molecule `O=C(O)CN1C(=O)CNC1=O`, the cell count amounted to 249 and the inhibition is 8.5% (inactive).

For `Cc1c(Cl)cnc(NC(=O)COC(=O)C(NC(=O)c2ccco2)C(C)C)c1Cl` (stereo not drawn), the cell count was 362 and the inhibition was 7.4% (inactive).

For `CCOc1ccc(N(CC(=O)NCc2ccco2)S(=O)(=O)c2ccc(OC)c(OC)c2)cc1`, the cell count stood at 429 and the inhibition is 3.5% (inactive).

These data come from PubChem BioAssay.
